Shown are actives, neighbours in structure and some others; about 3.4% of the full set was active somewhere.
GPR151 activ – activators of human GPR151; Q8TDV0; PathHunter beta-arrestin GPR151 cells, luminescence; activation, % at 11.2 µM; 1% of 650,000 active; AID 1508602; in the data active = activation above about 4.9%;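 note: 0% = median of compound wells and 100% = cells with positive control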
MITF primary – blocks human microphthalmia-associated transcription factor | AlphaScreen MITF homodimerization, bead proximity signal | inhibition, % at 2.6 µM | 0.91% of 650,000 active | AID 1259374; in the data active = inhibition above about 50%;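 note: 0% = vehicle wells with protein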
Target sequence (O75030 whole entry, looked up): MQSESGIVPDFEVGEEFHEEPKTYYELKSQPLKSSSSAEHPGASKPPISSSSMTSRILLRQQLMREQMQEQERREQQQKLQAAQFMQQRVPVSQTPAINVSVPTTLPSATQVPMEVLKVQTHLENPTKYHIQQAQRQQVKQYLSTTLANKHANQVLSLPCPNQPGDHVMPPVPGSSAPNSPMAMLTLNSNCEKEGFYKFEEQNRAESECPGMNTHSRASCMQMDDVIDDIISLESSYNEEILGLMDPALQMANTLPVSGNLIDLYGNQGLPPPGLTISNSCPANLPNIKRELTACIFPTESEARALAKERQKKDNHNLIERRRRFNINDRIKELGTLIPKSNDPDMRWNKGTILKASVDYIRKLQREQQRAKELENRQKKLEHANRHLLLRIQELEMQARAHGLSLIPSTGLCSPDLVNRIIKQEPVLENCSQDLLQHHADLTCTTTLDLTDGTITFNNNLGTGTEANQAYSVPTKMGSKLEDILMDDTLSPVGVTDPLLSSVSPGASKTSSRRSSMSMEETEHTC
FBW7 act – human FBW7 E3 ligase activation, primary screen; normalized activity (activation), % at 26.1 µM; AlphaScreen FBW7–phospho-cyclin E peptide binding, activator screen; AID 1259310; Q969H0; 0.13% of 650,000 active; in the data active = normalized activity above about 1.9%;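 note: purified mutant Fbw7 with reduced substrate affinity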
TEAD-YAP block – TEAD-YAP interaction inhibition. HEK-TIYL cells, TEAD-Gal4/YAP UAS-luciferase luminescence. inhibition, % at 9.12 µM. 1.4% of 640,000 active; in the data active = inhibition above about 32%;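 note: 0% = median of test compound wells and 100% = reference inhibitor wells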
Numbers without * were called inactive; ! = not confirmed by another sample.

SMILES | GPR151 activ | MITF primary | FBW7 act | TEAD-YAP block
O=C(CN1C(=O)c2ccccc2S1(=O)=O)c1ccccc1 | -1 | 11 | 1 | 54*
COc1ccccc1-c1c(C)nn2c(NCc3ccccc3)cc(C)nc12 | -1 | 11 | 0 | 1
CC(C)n1cnc2c(NCc3nc4ccccc4[nH]3)nc(-c3ccc(C(=O)N4CCN(C)CC4)cc3)nc21 | -1 | 7 | 0 | 65*
CCOC(=O)CSc1nc2ccc(I)cc2c(=O)n1C | 0 | 10 | 0 | -5
O=C(Nc1ccc(-c2cc3ccccc3oc2=O)cc1)c1cc(I)ccc1Cl | 0 | 4 | 0 | -3
CCC(Sc1ccccc1C(=O)O)C(=O)O (centres undefined) | 0 | 11 | 0 | 11
Cc1ccc(N2CC(NC(=O)c3ccccc3C(F)(F)F)CC2=O)cc1C (centres undefined) | 1 | -2 | 0 | -3
CCOc1cc(C2NC(=O)N(C)C(C)=C2C(=O)OC)cc(Cl)c1OCC (centres undefined) | 1 | -8 | 0 | 0
Nc1cc(=O)[nH]c(S/C=C/c2ccccc2)n1 | -6 | 5 | 0 | 34*
CCCCCCc1c(O)nc(SCCN(CCC)CCC)[nH]c1=O | 0 | -2 | 0 | 2
O=Nc1c(O)n(CC(=O)Nc2ccccc2)c2ccc(Br)cc12 | 0 | 22 | 0 | -6
COc1cccc(/C=N/NC(=O)CCC(=O)Nc2cccc(Cl)c2C)c1 | 0 | 0 | 0 | 6
Fc1ccc(-c2csc3ncnc(NCCc4cccs4)c23)cc1 | 2 | 4 | 0 | 43*
Cc1ccc(NC(=O)COc2ccc(Cl)cc2Cl)nc1 | -3 | 4 | 1 | 70*
Cc1cc(Nc2ccc(N3CCOCC3)cc2)nc(Nc2ccc3ncccc3c2)n1 | 1 | -1 | 0 | 57*
Nc1ncnc(N/N=C/c2ccc(O)cc2O)c1[N+](=O)[O-] | -3 | 81* | -1 | -10
COc1cccc(C(=O)Nc2cccc(OC(=O)c3ccc(C)c(S(=O)(=O)N4CCOCC4)c3)c2)c1 | 0 | 12 | 0 | 36*
O=S(=O)(NCCCCN1CCOC(c2ccccc2)C1)c1cc(Cl)ccc1Cl (centres undefined) | -1 | 3 | 0 | -8
Fc1ccc(-c2cn3nc4c(nc3n2)CCCC4)cc1 | -10 | 4 | 0 | 40*
C=CCNC(=S)NS(=O)(=O)c1ccc(Cl)cc1 | 1 | -3 | 0 | 8
CC(C)(C)c1ccc(-c2nnc(SCc3ccc(C(=O)O)cc3)n2-c2ccccc2)cc1 | 3 | 4 | 0 | 4
CC(=O)c1ccc(C(=O)Nc2nc3c(s2)CCCC3)cc1 | -1 | 4 | 0 | 65*
Cc1csc2nc(-c3ccc(NS(=O)(=O)c4cccnc4)cc3)cn12 | -1 | -6 | 0 | 36*
Fc1ccccc1N=c1oc2ccccc2cc1-c1nc2ccccc2[nH]1 | -10 | -13 | 0 | 40*
CC1=C(C#N)C(c2cccnc2)C2=C(N1)c1ccccc1C2=O (centres undefined) | 0 | -7 | 0 | 56*
SMILES | GPR151 activ | MITF primary | FBW7 act | TEAD-YAP block
COc1ccc(CNC(=O)c2ccc3c(c2)CC(c2nc4ccc(-c5ccnc(N)n5)cc4[nH]2)CO3)cc1 (centres undefined) | 1 | -2 | 7.5* | 12
CCN(CC)S(=O)(=O)c1ccc(C(=O)OCc2cc(=O)oc3cc(OC)ccc23)cc1 | -2 | -13 | 1 | -7
O=c1[nH]c(CN2CCCCC2)nc2sc3c(c12)CCC3 | -1 | -1 | 1 | 3
CC1=C(C(=O)OC(C)C)C(c2cccs2)C2=C(CC(c3cccs3)CC2=O)N1 (centres undefined) | 0 | -6 | 0 | 37*
COc1ccc(/C=N\NC(=O)c2n[nH]c3c2CCCC3)c(OC)c1OC | 1 | -3 | 1 | 61*
COc1ccc(N2CCN(S(=O)(=O)c3ccc(C)cc3)CC2)c([N+](=O)[O-])c1 | -1 | -1 | 0 | -2
CCc1cc(=O)[nH]c(-n2nc(C)cc2NC(=O)CC2CCCC2)n1 | -2 | 32 | 0 | 58*
COc1ccc(C(=O)NC(=S)N2CCSCC2)cc1 | 0 | 9 | 0 | -5
COc1cccc(/C=C2\SC(=Nc3ccc(O)cc3)NC2=O)c1OC | 3 | 4 | 0 | 46*
CC(C)c1ccc2oc(-c3ccc(NC(=O)COc4ccc5ccccc5c4)cc3)nc2c1 | 0 | 2 | 0 | 42*
Nc1nc2nc(C(F)(F)F)cc(=O)n2[nH]1 | 2 | 8 | 0 | 1
Cc1cc(C(=O)N/N=C(\CCC(=O)O)c2cccs2)c2ccccc2n1 | 0 | 11 | 0 | 51*
CCc1cc(OCCN2CCNCC2)ccc1Cl | 2 | 29 | 0 | -3
Cc1cnc(Nc2ccc(N3CCOCC3)cc2)nc1Nc1ccc(N2CCOCC2)cc1 | 5 | 9 | 0 | 42*
Cc1ccccc1S(=O)Cc1ccc(C(=O)N2CCN(c3ccccn3)CC2)o1 (centres undefined) | 1 | 15 | 0 | 42*
Oc1ccc(/C=N/Nc2ccc3ccccc3n2)c(O)c1O | -1 | 21 | -1 | -30
CC(=O)NC(=S)NN1C(=O)C2=CC=CC3=CC=CC(C1=O)C32 (centres undefined) | 0 | 11 | 0 | 10
COc1ccc(C2Nc3ccccc3C(=O)N2c2ccc(C)cc2)cc1 (centres undefined) | -1 | 10 | 0 | -66
CCOc1ccccc1OCC(=O)N/N=C(/C)c1ccc(Cl)cc1 | 0 | 9 | 0 | 69*
CCS(=O)(=O)C1=NN2C(=N)/C(=C\c3ccc(C)o3)C(=O)N=C2S1 | 2 | 0 | 0 | -5
Cc1nc(N=Nc2cc(S(=O)(=O)O)c3cc([N+](=O)[O-])cc(S(=O)(=O)O)c3c2)c(COP(=O)(O)O)c(C=O)c1O | -1 | 77*! | 0 | -12
COc1cc(OC)cc(C(=O)N2CCN(Cc3ccc(F)cc3)CC2)c1 | 1 | 51 | 0 | -5
Cc1cccc(C(=O)NC(=S)Nc2ccc3oc(-c4ccccc4)nc3c2)c1 | -1 | 0 | 0 | -18
Cc1c2cnc3nn(-c4ccccc4)c(=O)c-3cc2c(C)n1-c1ccccc1 | 1 | -5 | 0 | 85*
CC[N+](CC)=c1ccc2nc3c(cc(N)c4ccccc43)oc-2c1 | -2 | 7 | 0 | 33*
SMILES | GPR151 activ | MITF primary | FBW7 act | TEAD-YAP block
COc1cccc(CNC(=O)Cc2nn[nH]n2)c1 | 0 | -4 | 0 | -6
CSCCOC(=O)c1[nH]c2c(c1C)C(=O)CC(c1ccco1)C2 (centres undefined) | 2 | 13 | 0 | 50*
COc1ccc(C(=O)Nc2cccc(-c3nc4ncccc4o3)c2C)cc1[N+](=O)[O-] | 1 | 12 | 0 | 6
C(=N\Nc1ccc2ccccc2n1)/c1cccs1 | -2 | 1 | 0 | 60*
Cc1ccc(-c2c[n+]3ccccc3n2-c2ccccc2)cc1 | 1 | -9 | 0 | 80*
CN1CCN(CC(=O)Nc2c(C(=O)C3CC3)oc3ccccc23)CC1 | 1 | -1 | 0 | -10
COc1ccc(-c2cc(Nc3ccc(NC(C)=O)cc3)nc(N)n2)cn1 | -1 | -6 | 0 | -13
O=C(COc1ccccc1Cl)Nc1cc([N+](=O)[O-])ccc1O | 0 | -24 | 0 | 69*
